Experimental data taken from PubChem BioAssay (NCATS).
Several values for one entry are separate records, joined by “and”; a condition that tells them apart may be missing. Equal entries are not always repeated. Results filed as inconclusive are left out. Some structures have more than one record in an assay (separate samples or runs), and their calls can disagree. Activity calls are given as the source filed them. Unless noted, the call rests on the fitted dose curve; in most records, active means well fitted curve in either direction with a large enough effect (not every such curve was filed as active); inconclusive means small, poorly fitted or top-dose-only effect, or another doubt; inactive means flat fitted curve, though single readings scatter.

Legend:
[1] = Stat Signaling Pathway (AID 446); conditions: ME-180 SIE beta-lactamase reporter, IL-6 stimulated, 5 h;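 further: ME-180 cervical cancer cells given 40 pM IL-6 alongside compound; SIE-controlled beta-lactamase reporter measured as 460/530 nm FRET emission ratio; on the % scale 0 is the no-effect control and ±100 the full control effect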
Summary of the method: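 ME-180 SIE-bla cells; overnight plating; cpd + IL-6 40 pM, 5 h, 37 C; LiveBLAzer 2.5 h RT; 460/530 nm emission ratio. Normalized to 300 pM IL-6 and 125 nM JAK inhibitor controls.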

[2] = target: Glucocorticoid receptor (Homo sapiens) (UniProt P04150); assay: GR-GFP Redistribution (AID 450;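 active means compounds whose dose series gives a full or clear partial fitted curve of increased nuclear translocation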; further: potency means the concentration at half of the fitted maximal effect); conditions: U2OS GR-GFP nuclear translocation, laser cytometry, 2 h
Sequence of Glucocorticoid receptor (Homo sapiens) (P04150 whole entry, looked up, the tested form may be a part): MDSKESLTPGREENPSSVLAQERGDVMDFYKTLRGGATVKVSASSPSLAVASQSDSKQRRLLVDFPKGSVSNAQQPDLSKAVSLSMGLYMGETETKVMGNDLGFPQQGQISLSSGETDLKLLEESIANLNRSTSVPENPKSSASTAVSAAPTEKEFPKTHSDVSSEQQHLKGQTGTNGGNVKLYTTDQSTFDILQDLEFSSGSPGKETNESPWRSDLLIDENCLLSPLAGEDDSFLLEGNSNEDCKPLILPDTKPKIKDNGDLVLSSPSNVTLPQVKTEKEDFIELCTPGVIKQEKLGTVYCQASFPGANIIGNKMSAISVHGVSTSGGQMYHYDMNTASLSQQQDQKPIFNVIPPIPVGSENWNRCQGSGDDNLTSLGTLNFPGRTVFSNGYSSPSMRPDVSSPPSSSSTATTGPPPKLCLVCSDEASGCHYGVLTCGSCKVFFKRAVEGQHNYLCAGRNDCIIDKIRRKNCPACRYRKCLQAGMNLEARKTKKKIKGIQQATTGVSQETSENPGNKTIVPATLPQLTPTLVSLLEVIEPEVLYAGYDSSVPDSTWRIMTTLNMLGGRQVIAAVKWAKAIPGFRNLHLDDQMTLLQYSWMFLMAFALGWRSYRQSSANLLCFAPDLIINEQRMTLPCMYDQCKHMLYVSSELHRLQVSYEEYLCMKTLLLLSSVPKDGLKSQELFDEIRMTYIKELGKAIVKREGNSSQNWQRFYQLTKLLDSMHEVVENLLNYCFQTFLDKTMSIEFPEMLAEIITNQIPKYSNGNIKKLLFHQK

[3] = target: Glucocorticoid receptor (Homo sapiens) (UniProt P04150); assay: GR-EFC Redistribution (AID 451; calls by dose curve; further: potency means the concentration at half of the fitted maximal effect); conditions: CHO-K1 GR-EFC translocation, beta-gal luminescence, 2 h
Summary of the method: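 Translocation of GR-ED fusion to nuclear EA restores b-gal, read by luminescence after 1 h room-temperature detection. Engineered CHO-K1 biosensor cells, 1,000/well, exposed 2 h at 37 C to titrations up to 46 uM final.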

[4] = target: 3',5'-cyclic-AMP phosphodiesterase 4B (Homo sapiens) (UniProt Q07343); assay: qHTS Assay for Inhibitors of PDE-IV (AID 607; active means well fitted activation curve with a large enough effect in the main read-out, with a control signal flat, not every such curve was filed as active; further: % of control where 0% means no effect); conditions: HEK293 ACTOne CNG channel cells, membrane potential fluorescence; series mostly up to 22.9 µM
Sequence of 3',5'-cyclic-AMP phosphodiesterase 4B (Homo sapiens) (Q07343 whole entry, looked up): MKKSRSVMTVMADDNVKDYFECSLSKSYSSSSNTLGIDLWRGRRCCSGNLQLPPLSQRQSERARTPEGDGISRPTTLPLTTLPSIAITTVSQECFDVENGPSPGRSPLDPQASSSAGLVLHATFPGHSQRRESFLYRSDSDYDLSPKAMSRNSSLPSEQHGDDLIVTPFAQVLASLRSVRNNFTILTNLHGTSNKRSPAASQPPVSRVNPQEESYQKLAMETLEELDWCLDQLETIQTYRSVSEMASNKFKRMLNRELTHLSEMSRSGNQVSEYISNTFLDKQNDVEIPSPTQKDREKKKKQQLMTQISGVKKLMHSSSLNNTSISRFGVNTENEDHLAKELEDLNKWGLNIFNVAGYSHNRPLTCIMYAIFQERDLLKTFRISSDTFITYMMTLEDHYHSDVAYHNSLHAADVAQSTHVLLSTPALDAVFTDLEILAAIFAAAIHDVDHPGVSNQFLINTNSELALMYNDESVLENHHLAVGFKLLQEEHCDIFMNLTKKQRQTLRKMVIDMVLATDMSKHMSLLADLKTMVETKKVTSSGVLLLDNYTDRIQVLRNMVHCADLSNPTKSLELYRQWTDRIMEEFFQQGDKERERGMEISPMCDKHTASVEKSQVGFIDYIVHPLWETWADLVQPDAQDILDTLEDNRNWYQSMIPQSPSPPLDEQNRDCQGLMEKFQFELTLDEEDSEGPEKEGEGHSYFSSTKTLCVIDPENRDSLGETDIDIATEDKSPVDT
Summary of the method: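 ACTOne HEK293 cells carry a modified cAMP-gated CNG channel and express endogenous PDE4; plated 1000 cells/well, compounds up to 22.9 uM final. Membrane-potential dye fluorescence (ex 535/em 590) was read; parental cells received 10 uM forskolin + 100 uM RO 20-1724.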

[5] = target: Mitogen-activated protein kinase 10 (Mus musculus) (UniProt Q61831); assay: JNK3 AlphaScreen Assay (AID 530); conditions: JNK3 lysate, c-Jun phosphorylation; series mostly up to 57.1 µM;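 further: kinase came from lysate of stimulated human HepG2 cells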; further: potency means the concentration at half of the fitted maximal effect
Summary of the method: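 Room-temperature AlphaScreen kinase assay; pre-activated HepG2 lysate as JNK3 source, biotin-GST-cJun(1-79) substrate, 10 uM ATP, compound 15 min preincubation.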

Compound: N#C/C(=C\c1c[nH]c2ccccc12)C(=O)c1ccc(O)c(O)c1
- activity, negative = inhibition ([1]; at 38 µM (top of the series)): -11% (inactive)
- Potency [2]: > 46 µM (inactive)
- Potency [3]: > 46 µM (inactive)
- outcome [4]: inactive

Compound: Cc1c(Nc2ncccc2C(=O)O)cccc1C(F)(F)F
- activity, negative = inhibition ([1]; at 17.2 µM (top of the series)): -19.6% (inactive)
- Potency [5]: inactive

Compound: N[C@@H](CC(=O)O)C(=O)O
- Potency [2]: > 46 µM (inactive)
- Potency [3]: > 46 µM (inactive)

Compound: Cc1cc(NC(=O)Nc2ccc3c(ccn3C)c2)sn1
- Potency [2]: > 46 µM (inactive)
- Potency [3]: > 46 µM (inactive)

Compound: Nc1cc(-c2ccncc2)c[nH]c1=O
- activity, negative = inhibition ([1]; at 17.2 µM (top of the series)): -17.5% (inactive)
- Potency [2]: > 20.6 µM (inactive)
- Potency [3]: > 20.6 µM (inactive)
- Potency [5]: inactive
- outcome [4]: inactive

Compound: Fc1ccc(C(OCCCc2cnc[nH]2)c2ccc(F)cc2)cc1
- activity, negative = inhibition ([1]; at 38 µM (top of the series)): 27.8% (inactive)
- Potency [2]: > 46 µM (inactive)
- Potency [3]: > 46 µM (inactive)
- Potency [5]: inactive
- outcome [4]: inactive

Compound: O=c1[nH]c2cc([N+](=O)[O-])c([N+](=O)[O-])cc2[nH]c1=O
- activity, negative = inhibition ([1]; at 38 µM (top of the series)): 21% (inactive)
- Potency [2]: > 46 µM (inactive)
- Potency [3]: > 46 µM (inactive)
- Potency [5]: inactive
- outcome [4]: inactive

Compound: CCCSc1ccc2nc(NC(=O)OC)[nH]c2c1
- activity, negative = inhibition ([1]; at 17.2 µM (top of the series)): -7.64% (inactive) and -2.74% (inactive)
- Potency [2]: > 20.6 µM (inactive)
- Potency [3]: > 20.6 µM (inactive)
- Potency [5]: inactive
- outcome [4]: inactive

Compound: O=c1[nH]c2cc(C(F)(F)F)ccc2n1-c1cc(C(F)(F)F)ccc1O
- Potency [2]: > 46 µM (inactive)
- Potency [3]: > 46 µM (inactive)

Compound: NCCNC(=O)c1ncsc1-c1cccc(F)c1
- activity, negative = inhibition ([1]; at 38 µM (top of the series)): 3.48% (inactive)
- Potency [2]: > 46 µM (inactive)
- Potency [3]: > 46 µM (inactive)
- Potency [5]: inactive
- outcome [4]: inactive

Compound: Oc1cc2c(cc1O)CN(C(=S)NCCc1ccc(Cl)cc1)CCC2
- activity, negative = inhibition ([1]; at 38 µM (top of the series)): 6.62% (inactive)
- Potency [2]: > 46 µM (inactive)
- Potency [3]: > 46 µM (inactive)
- Potency [5]: inactive and 10 µM (active)
- outcome [4]: inactive

Compound: NCCCCCCCCCCN
- activity, negative = inhibition ([1]; at 38 µM (top of the series)): -2.37% (inactive)
- Potency [2]: > 46 µM (inactive)
- Potency [3]: > 46 µM (inactive)
- outcome [4]: inactive

Compound: Ic1ccc(N2CCN(Cc3c[nH]c4ncccc34)CC2)cc1
- activity, negative = inhibition ([1]; at 38 µM (top of the series)): -23% (inactive)
- Potency [2]: > 46 µM (inactive)
- Potency [3]: > 46 µM (inactive)
- outcome [4]: inactive

Compound: Cc1ccc(O)c(N=Nc2ccccc2)n1
- activity, negative = inhibition ([1]; at 38 µM (top of the series)): -4.23% (inactive)
- Potency [2]: > 46 µM (inactive)
- Potency [3]: > 46 µM (inactive)
- Potency [5]: inactive
- outcome [4]: inactive

Compound: CCCCN1CCC(n2c(=O)[nH]c3ccccc32)CC1
- Potency [2]: > 46 µM (inactive)
- Potency [3]: > 46 µM (inactive)

Compound: c1ccc(-c2ccccn2)nc1
- activity, negative = inhibition ([1]; at 38 µM (top of the series)): 6.11% (inactive)
- Potency [2]: > 46 µM (inactive)
- Potency [3]: > 46 µM (inactive)
- Potency [5]: inactive
- outcome [4]: inactive
